# Results reported in PubChem BioAssay (NCATS).
# Inconclusive results are not listed. Unmarked numbers belong to inactive results. Calls of active or inactive are those of the source. Calls follow the shape of the dose curve; as a rule, active = well fitted cell-killing curve with a large enough effect; inconclusive = small, poorly fitted or top-dose-only effect, or effect the other way; inactive = no such curve, though single readings can be large or run the other way.
# Test: Quantitative highthroughput screen to assess conditional lethalithy of SEM cells grown in RPMI1640 with unreated serum (RPMI+s) (AID 1963883); also: nearly all actives have a fitted effect of over 35% in size;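 as to viability: 100% = DMSO wells and 0% = empty wells without cells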
# Conditions: SEM B-ALL cells, CellTiter-Glo viability, 48 h; series mostly up to 45.8 µM; viability: at the top concentration
# Procedure, shortened: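 Each medium arm—HPLM with 10% dialyzed FBS, or RPMI1640 with 5 mM glucose and 10% untreated or dialyzed FBS—was screened against an 11-point, 3-fold compound titration for 48 h at 37 °C, with CellTiter-Glo luminescence as endpoint.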
# Potency is read from the fitted curve at half-maximal effect.
SMILES,Potency,viability
Cn1c(=O)n(-c2ccc(C(C)(C)C#N)cc2)c2c3cc(-c4cnc5ccccc5c4)ccc3ncc21,0.166 µM (active),
CCCCCCCCCCCCc1ccc(S(=O)(=O)Nc2nncs2)cc1,3.32 µM (active),
Cc1ccc2nc(NCCN)c3ncc(C)n3c2c1,23.5 µM (active),
Cn1cc(C[C@@H](N)C(=O)O)c2ccccc21,,71.3% [at 23.2 µM]
COc1cc(C)c(Sc2cnc(NC(=O)c3ccc(CNC(C)C(C)(C)C)cc3)s2)cc1C(=O)N1CCN(C(C)=O)CC1 (stereo not drawn),4.18 µM (active),
C[C@@H]1C[C@H]2[C@@H]3CCC4=CC(=O)C=C[C@]4(C)[C@@]3(Cl)[C@@H](O)C[C@]2(C)[C@@]1(OC(=O)c1ccco1)C(=O)CCl,,49.9%
COCCNCCCn1c(C(=O)CF)c(-c2ccc(C)cc2)c2c(N)ncnc21,0.166 µM (active),
COc1ncc(-c2ccc3c(Nc4cc(Oc5cc(F)cc(F)c5)cc(C(=O)O)c4)c(S(=O)(=O)NC4CC4)cnc3c2)c(OC)n1,,98.6%
O=C(c1ccc(F)cc1)C1CCN(CCn2c(=O)[nH]c3ccccc3c2=O)CC1,,105%
NS(=O)(=O)c1ccc(Nc2nc(OCC3CCCCC3)c3[nH]cnc3n2)cc1,0.296 µM (active),
Cc1cnc(NC(=O)Nc2cc(Br)c(C)cc2OC[C@@H]2CNCCO2)cn1,0.935 µM (active),
COc1cc2ncnc(-n3nc(-c4ccccn4)nc3N)c2cc1OC,1.32 µM (active),
CC(C)c1ccc2c(c1)c(SC(C)(C)C)c(CC(C)(C)C(=O)O)n2Cc1ccc(Cl)cc1,,96.6%
CCN(CCO)CCCOc1ccc2c(Nc3cc(CC(=O)Nc4cccc(F)c4)[nH]n3)ncnc2c1,0.264 µM (active),
CN[C@@H](C)[C@H]1[C@H](O)C[C@@]2(C)[C@@H]3CC[C@H]4C(C)(C)[C@@H](NC)CC[C@@]45C[C@@]35CC[C@]12C,,109%
Cc1ccc(C(=O)c2cc(O)c(O)c([N+](=O)[O-])c2)cc1,,93%
CCOC(=O)[C@@H](N)CCC(=O)N[C@@H](CSCc1ccccc1)C(=O)N[C@@H](C(=O)OCC)c1ccccc1,,80.4%
CC(C)(C)c1cc(C(C)(C)C)c(NC(=O)c2c[nH]c3ccccc3c2=O)cc1O,,96.1%
NC(=O)NO,4.18 µM (active),
Nc1ccccc1NC(=O)c1ccc(CNC(=O)OCc2cccnc2)cc1,0.743 µM (active),
COc1cccc(OC)c1-c1cc(C(=O)NC2(C(=O)O)C3CC4CC(C3)CC2C4)nn1-c1ccnc2cc(Cl)ccc12 (stereo not drawn),,87.7%
Cc1cn(CCN2CCN(c3ccccc3-c3cc(C#N)cc(C(=O)NCCCN4CCCC4)c3)CC2)c2ccccc12,13.2 µM (active),
COC(=O)N[C@H](C(=O)N[C@@H](Cc1ccccc1)[C@@H](O)CN(Cc1ccc(-c2ccccn2)cc1)NC(=O)[C@@H](NC(=O)OC)C(C)(C)C)C(C)(C)C,,91.5%
Nc1c2c(nc3ccccc13)CCCC2,,88%
CNC(=O)c1cc(Oc2ccc(NC(=O)Nc3ccc(Cl)c(C(F)(F)F)c3)c(F)c2)ccn1,0.372 µM (active),
O=S(=O)(O)CCS,,107%
CCN(c1ccccc1)c1cc(NC)[n+](C)c(C)n1,,102%
CCn1c(C(=O)N(C2CC2)C2CC2)cc2c3c(ncn3C)c(Nc3cc(C)n(C)n3)nc21,20.9 µM (active),
